Neddyl block: inhibitors of cullin neddylation, primary screen, biochemical, TR-FRET, uHTS, NAE and Ubc12; calls only at 25 µM; NEDD8-conjugating enzyme Ubc12 (Homo sapiens) + NEDD8-activating enzyme E1 regulatory …; 0.58% of 360,000 active; AID 651699, 2012; in the data active means inhibition above about 36%
LEDGF integ inh: blockers of LEDGF/p75-dependent integrase strand transfer – biochemical, TR-FRET, high throughput, primary screen; HIV-1 integrase (with human LEDGF/p75); TR-FRET IN-LEDGF/p75 DNA integration, Eu/Cy5; inhibition, % at 3.7 µM; 0.64% of 370,000 active;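 active means inhibition above the screen-wide mean plus 3 SD, cut at about 13% in these data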;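 further: signal is the Cy5 over europium emission ratio at 671 and 618 nm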
Rin1 Abl inh: inhibitors of Rin1-Abl protein binding, primary screen, biochemical, TR-FRET; AID 588664, 2011; inhibition, % at 7.35 µM; 0.4% of 360,000 active; Tyrosine-protein kinase ABL1 (Homo sapiens) + Ras and Rab interactor 1 (Homo sapiens), …; in the data active means inhibition above about 5%, passing the limit was not always enough
UHRF1 binding: UHRF1 methylated DNA binding inhibitors, primary screen, counter-screen for MBD2 inhibitor project, biochemical, TR-FRET, human UHRF1, single concentration; E3 ubiquitin-protein ligase UHRF1 (Homo sapiens), Q96T88; UHRF1 binding to methylated oligo; inhibition, % at 4.4 µM; 0.75% of 370,000 active; AID 687016, 2013; in the data active means inhibition above about 21%;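 further: UHRF1 SRA domain binding a hemimethylated CpG hairpin DNA probe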
proKLK7 act: proKLK7 zymogen activators, primary screen, biochemical, fluorescence intensity | Kallikrein-7 (Homo sapiens), P49862 | activation, % at 7 µM | purified proKLK7, EDANS-DABCYL substrate fluorescence; 100% is mature enzyme control, 0% vehicle | 0.9% of 370,000 active;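 active means activation above the mean of all tested compounds plus 3 SD, computed per campaign excluding outliers beyond control limits, cut at about 13% in these data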
MBD2 inh: inhibitors of MBD2 binding to methylated DNA, primary screen, biochemical, TR-FRET, DNA-binding domain, human. MBD2 binding to methylated oligonucleotide. inhibition, % at 4.4 µM. 0.31% of 370,000 active. AID 686964, 2013; in the data active means inhibition above about 13%
Neddyl inh conf: blockade of NEDD8 conjugation to cullin – biochemical, TR-FRET, single concentration, confirmation; shares compounds with Neddyl block; TR-FRET cullin neddylation biochemical assay; calls only at 25 µM; 13% of 1,800 active; AID 652217, 2013; in the data active means inhibition above about 40%;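 further: neddylation substrate is the cullin 1 ring ligase complex with SKP2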
Each line names hits and unclear results; the compound was inactive in the other large screens (follow-up assays come after a bar, where shown). Sampled rows, rich in hits. Any-hit rate of the full collection: about 3.1%.

CCSc1nnc(-c2ccc(S(=O)(=O)N3CCOCC3)cc2)n1C	Neddyl block active | Neddyl inh conf inactive
Cc1sc2nc(-c3cccnc3)[nH]c(=O)c2c1-c1ccccc1	Neddyl block active | Neddyl inh conf inactive
CC1CC(C)CN(CCCNC(=O)c2cc3c(=O)[nH]c4ccccc4c3n2C)C1 (stereo not drawn)	Neddyl block active | Neddyl inh conf inactive
CCOC(=O)N1CCN(C(=O)c2ccc3nc(-c4ccccc4)c(-c4ccccc4)nc3c2)CC1	Neddyl block active | Neddyl inh conf inactive
COc1ccc(C)cc1-n1nnnc1SCc1cc(=O)n2cc(C)ccc2n1	none
Cc1ccc2c(c1)c1c3n2CC(=C2C(=O)OC(C)(C)OC2=O)NC3CCC1 (stereo not drawn)	Neddyl block active | Neddyl inh conf inactive
CN(C)c1ccc(/C=N/NC(=O)CNC(=O)c2ccc3c(c2)OCCO3)cc1	Neddyl block active
COc1ccc(CN(C2CCCC2)S(=O)(=O)c2ccc(-n3cnnn3)c(OC)c2)cc1OC	none
O=P1(NC2CCCCC2)OCC2(CO1)COP(=O)(NC1CCCCC1)OC2 (stereo not drawn)	none
C[C@H](NC(=O)c1ncn2c1c(=O)[nH]c1ccccc12)c1ccccc1	Neddyl block active | Neddyl inh conf active
CN(/N=C/c1ccccc1Cl)c1ncc(Cl)cc1C(F)(F)F	none
COc1cc2oc3cc(C#Cc4ccc(N)cc4)ccc3c(=O)c2cc1OC	none
CCCC(C)C(=O)NC1CCCCN(C)C1=O (stereo not drawn)	none (no result: Neddyl block, Rin1 Abl inh)
Cn1c(SCC(=O)N2CCOCC2)nnc1-c1ccncc1	none
COc1cc2c(C#CCO)c(-c3ccc(C#N)cc3)oc(=O)c2cc1OC	Neddyl block active | Neddyl inh conf active
S=C(Nc1ccc2nc(-c3ccccn3)c(-c3ccccn3)nc2c1)N1CCOCC1	Neddyl block active, LEDGF integ inh 26 | Neddyl inh conf inactive
Cn1c2ccccc2c2c(C(=O)N3CCN(c4ccccn4)CC3)cn(C3CCCC3)c(=O)c21	none
COc1ccccc1N(C(=O)c1snc(C(N)=O)c1N)C(C(=O)NC1CCCC1)c1ccco1 (stereo not drawn)	Neddyl block active | Neddyl inh conf active
O=C(Cn1cc(COc2cc(F)cc(F)c2)nn1)c1ccc(O)cc1	none
CN(CCCNC(=O)c1cc2c(=O)[nH]c3ccccc3c2n1C)Cc1ccccc1	none
Cc1ccc2nc3ccc(N4CCCCCCC4)nn3c(=O)c2c1	Neddyl block active | Neddyl inh conf inactive
COc1ccc(NC(=S)Nc2cccc(S(=O)(=O)N3CCCCC3)c2)cc1	none
CC1=C(C#N)C(c2ccc3ncccc3c2)C(C#N)=C(C)N1	UHRF1 binding 28
c1ccc(-n2cc(CN3CCCC(CN4CCCC4)C3)c(-c3ccc4c(c3)OCO4)n2)cc1 (stereo not drawn)	none
Cc1cc(SCC(=O)Nc2ccc(O)cc2)n2ncc(-c3ccccc3)c2n1	Neddyl block active | Neddyl inh conf inactive
CC1(C(=O)Nc2ccccc2)CCN1C(=O)CCc1ccc(Cl)cc1Cl (stereo not drawn)	none
O=C(NC1CCCC1)C1(C(=O)C2CC2)CC(c2ccccn2)=NO1 (stereo not drawn)	none (no result: Neddyl block, Rin1 Abl inh)

Screens from PubChem.
